Data from PubChem BioAssay (NCATS).
Several values for one entry are separate records, joined by “and”; a condition that tells them apart may be missing. Equal entries are not always repeated. Results filed as inconclusive are left out. Activity calls are given as the source filed them. Unless noted, calls come from the whole dose curve; as a rule, active = well fitted curve in either direction with a large enough effect (not every such curve was filed as active); inconclusive = small, poorly fitted or top-dose-only effect, or another doubt; inactive = flat fitted curve, though single readings scatter.

Tests used:
[1] = AP1 Signaling Pathway (AID 357);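 note: ME-180 reporter cells stimulated with EGF at its EC50 level; % is set by controls: 0 for no effect and ±100 for the full control effect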
Summary of the method: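 Read-out was the 460nm/530nm emission ratio (excitation 405nm) after CCF4 loading for 2.5 hours at room temperature. Cells carried an AP-1-driven beta-lactamase reporter, were stimulated with EC50 EGF plus compound for 5 hours, and AC50 values came from titrations.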

[2] = NFAT Signaling Pathway (AID 444); conditions: Jurkat NFAT-bla M1, carbachol, beta-lactamase ratio, 5 h;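 note: carbachol stimulus at about its EC50 of 1 µM final; % is set by controls: 0 for no effect and ±100 for the full control effect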
Summary of the method: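 Jurkat cells with NFAT-driven β-lactamase reporter and co-expressed M1 receptor, stimulated with carbachol (final 1 uM, ~EC50), compound titration, 5 h at 37 °C. CCF4 loaded 1 h at RT; 460/530 nm ratio gave %activity and AC50.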

[3] = Stat Signaling Pathway (AID 446);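 note: ME-180 cervical cancer cells given 40 pM IL-6 alongside compound; SIE-controlled beta-lactamase reporter measured as 460/530 nm FRET emission ratio; % is set by controls: 0 for no effect and ±100 for the full control effect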
Summary of the method: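 Overnight-plated ME-180 cells bearing a STAT Inducible Element beta-lactamase reporter; 5 h co-exposure to compound and 40 pM IL-6; values normalized to 300 pM IL-6 and 125 nM JAK inhibitor controls.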

[4] = target: Glucocorticoid receptor (Homo sapiens) (UniProt P04150); test: GR-GFP Redistribution (AID 450;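 active = compounds whose dose series gives a full or clear partial fitted curve of increased nuclear translocation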; note: potency is the fitted concentration of half-maximal effect); conditions: U2OS GR-GFP nuclear translocation, laser cytometry, 2 h
[5] = target: Mitogen-activated protein kinase 10 (Mus musculus) (UniProt Q61831); test: JNK3 AlphaScreen Assay (AID 530);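 note: kinase came from lysate of stimulated human HepG2 cells; signal reports phosphorylation of biotinylated GST-cJun 1-79 at Ser73 with 10 µM ATP; % is set by controls: 0 for no effect and ±100 for the full control effect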
Summary of the method: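 Activity was read by AlphaScreen after JNK3-containing HepG2 lysate (cytokine pre-activated) phosphorylated biotinylated GST-cJun with 10 uM ATP at room temperature. Phospho-Ser73 cJun antibody with Protein-A acceptor beads provided detection.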

[6] = Cell Viability - BJ (AID 421; calls by dose curve;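 note: potency is the fitted concentration of half-maximal effect; cells exposed to compound for 40 hours at 37 °C before readout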); conditions: BJ fibroblast viability, qHTS
Summary of the method: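 Quantitative HTS: ATP depletion in BJ cells after 40 hr compound exposure in complete culture medium, detected with CellTiter-Glo; AC50 from standard Hill fits.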

[7] = Cell Viability - Jurkat (AID 426;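 active = dose-dependent loss of cell ATP signal giving a full or clear fitted curve, ranked by lower potency value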;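 note: potency is the fitted concentration of half-maximal effect; cells exposed to compound for 40 hours at 37 °C before ATP read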); conditions: qHTS
Summary of the method: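 Cells of the human T-cell leukemia line Jurkat (E6-1) are seeded at 5000 per well, treated with compound across a concentration range for 40 hours at 37 °C, then lysed with CellTiter-Glo; luminescence reports ATP.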

[8] = Cell Viability - Hek293 (AID 427;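 active = compounds whose dose-response curve shows a full or clear partial loss of cell viability, called from curve shape rather than a numeric limit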;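 note: potency is the fitted concentration of half-maximal effect; cells exposed to compound for 40 hours at 37 °C before reading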); conditions: qHTS
Summary of the method: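 AC50 values derive from Hill-modelled concentration-response of ATP-based luminescence, normalized between DMSO-only and 100 uM tamoxifen controls. Cells were exposed in complete culture medium for 40 hr at 37 °C before detection.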

[9] = Cell Viability - HepG2 (AID 433; calls by dose curve;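 note: potency is the fitted concentration of half-maximal effect; potency for ATP loss meaning cytotoxicity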); conditions: qHTS
Summary of the method: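 Cytotoxicity is scored as loss of intracellular ATP in HepG2 cells exposed to compounds for 40 h. Concentration-response curves, normalized to DMSO and 100 uM tamoxifen, give AC50 values.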

[10] = Cell Viability - MRC5 (AID 434; calls by dose curve;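 note: potency is the fitted concentration of half-maximal effect; potency reflects cytotoxicity seen as loss of intracellular ATP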); conditions: MRC5 lung fibroblast viability, qHTS
Summary of the method: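 ATP luminescence read-out (CellTiter-Glo, 20 min RT) after 40 hr, 37 °C compound exposure of 1500 MRC5 cells/well. Data normalized to DMSO (basal) and 100 uM tamoxifen (100% inhibition); AC50 from standard Hill equation.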

[11] = Cell Viability - SK-N-SH (AID 435; calls by dose curve;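 note: potency is the fitted concentration of half-maximal effect; compound exposure lasted 40 h at 37 °C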); conditions: SK-N-SH neuroblastoma cell viability qHTS
Summary of the method: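 Cells seeded at 1500 per well and incubated 5 hr at 37 °C. Compound added, then 40 hr at 37 °C. CellTiter-Glo added, 20 min at room temperature, luminescence read.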

[12] = Cell Viability - N2a (AID 540; active = well fitted curve in the direction sought with a large enough effect; an effect the other way counts as inactive or inconclusive;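 note: cells exposed to compound for 40 h at 37 °C; plate controls were DMSO alone for no effect and tamoxifen control for full effect; nearly all actives have a fitted effect of over 45% in size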); conditions: N2a mouse neuroblastoma cell viability; activity change, negative = cytotoxicity: at 92.2 µM (top of the series)
Summary of the method: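 Cytotoxicity was scored as loss of cellular ATP in N2a cells, a mouse neuroblastoma line. Compounds are applied in a qHTS concentration series for 40 hr at 37 °C.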

[13] = Cell Viability - NIH 3T3 (AID 541; active = well fitted curve in the direction sought with a large enough effect; an effect the other way counts as inactive or inconclusive;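 note: plate controls were DMSO alone for no effect and tamoxifen positive control for full effect; nearly all actives have a fitted effect of over 25% in size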); conditions: NIH 3T3 cell viability, qHTS; activity change, negative = cytotoxicity: at 92.2 µM (top of the series)
Summary of the method: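 Cells seeded at 1000/well, rested 5 hr at 37 °C, then dosed and incubated 40 hr at 37 °C. CellTiter-Glo added, 20 min room temperature, luminescence read. AC50 by Hill fit.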

[14] = Cell Viability - HUV-EC-C (AID 542; active = well fitted curve in the direction sought with a large enough effect; an effect the other way counts as inactive or inconclusive; note: % is set by controls: 0 for no effect and ±100 for the full control effect; nearly all actives have a fitted effect of over 35% in size)
Summary of the method: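 Cells were seeded at 1000 per well and incubated 5 hr at 37 °C before compound addition. After 40 hr at 37 °C, CellTiter-Glo reagent was added for 20 min and luminescence read. AC50 values came from Hill-equation modelling.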

[15] = Cell Viability - H-4-II-E (AID 543; active = well fitted curve in the direction sought with a large enough effect; an effect the other way counts as inactive or inconclusive; note: % is set by controls: 0 for no effect and ±100 for the full control effect; nearly all actives have a fitted effect of over 35% in size)
Summary of the method: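 Cells seeded at 1500 per well and rested 5 hr; compounds added; 40 hr incubation at 37 °C; CellTiter-Glo added, 20 min at room temperature; luminescence read. Hill-equation fits gave AC50.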

[16] = Cell Viability - SH-SY5Y (AID 544; active = well fitted curve in the direction sought with a large enough effect; an effect the other way counts as inactive or inconclusive;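 note: 0% = DMSO alone and -100% = 100 µM tamoxifen; nearly all actives have a fitted effect of over 55% in size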); conditions: SH-SY5Y neuroblastoma cell viability; viability change, negative = cytotoxic: at 92.2 µM (top of the series)
Summary of the method: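 Cells were plated at 1500 per well and allowed 5 hr at 37 °C. Compounds were added across a concentration range and incubated 40 hr at 37 °C. CellTiter-Glo was added for 20 min at room temperature before luminescence reading.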

[17] = Cell Viability - Renal Proximal Tubule (AID 545; active = well fitted curve in the direction sought with a large enough effect; an effect the other way counts as inactive or inconclusive;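 note: 0% = DMSO only and -100% = 100 µM tamoxifen; nearly all actives have a fitted effect of over 40% in size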)
Summary of the method: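 Cytotoxicity is scored as a concentration-dependent drop in cellular ATP in primary rat renal proximal tubule cells exposed for 40 hr. AC50 derives from Hill modelling.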

[18] = Cell Viability - Mesenchymal (AID 546; active = well fitted curve in the direction sought with a large enough effect; an effect the other way counts as inactive or inconclusive;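 note: cells exposed to compound for 40 hours before reading; 0% = DMSO only and -100% = 100 µM tamoxifen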)
Summary of the method: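 Human renal mesenchymal cells (glomerulus-derived), 1000 cells/well, 5 hr 37 °C pre-incubation; compound 40 hr, 37 °C; CellTiter-Glo, 20 min RT; luminescence; AC50 via Hill equation.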

Chain of Glucocorticoid receptor (Homo sapiens) (P04150 whole entry, looked up): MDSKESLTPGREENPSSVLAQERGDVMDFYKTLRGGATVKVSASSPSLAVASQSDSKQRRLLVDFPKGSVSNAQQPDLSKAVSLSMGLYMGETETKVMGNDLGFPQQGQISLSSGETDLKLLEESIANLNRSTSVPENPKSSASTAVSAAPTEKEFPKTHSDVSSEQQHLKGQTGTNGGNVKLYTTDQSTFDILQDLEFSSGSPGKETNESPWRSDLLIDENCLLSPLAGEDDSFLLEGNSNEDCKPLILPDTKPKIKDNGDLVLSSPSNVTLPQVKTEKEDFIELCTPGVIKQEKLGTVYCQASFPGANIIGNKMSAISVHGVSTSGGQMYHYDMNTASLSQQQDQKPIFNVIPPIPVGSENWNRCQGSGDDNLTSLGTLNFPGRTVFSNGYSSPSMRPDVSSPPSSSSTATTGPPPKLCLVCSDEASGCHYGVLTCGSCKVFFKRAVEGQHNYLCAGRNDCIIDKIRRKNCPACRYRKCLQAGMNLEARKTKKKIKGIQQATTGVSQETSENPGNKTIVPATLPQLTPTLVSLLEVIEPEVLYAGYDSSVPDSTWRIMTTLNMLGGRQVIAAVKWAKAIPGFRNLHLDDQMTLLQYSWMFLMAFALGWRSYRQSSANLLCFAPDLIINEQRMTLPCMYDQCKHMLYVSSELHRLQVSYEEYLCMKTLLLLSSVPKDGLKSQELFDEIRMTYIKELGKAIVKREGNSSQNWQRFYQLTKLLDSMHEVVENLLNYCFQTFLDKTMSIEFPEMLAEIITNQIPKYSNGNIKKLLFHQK

O=C(C1CCCCC1)N1CC(=O)N2CCc3ccccc3C2C1 (configuration not stated)
inactive: outcome [1] | activity change, negative = inhibition ([2]; at 17.2 µM (top of the series)) -4.85% and -1.54% | outcome [3] | Potency [4] > 20.6 µM

NCCCCCC(=O)O
inactive: outcome [1] | activity change, negative = inhibition ([2]; at 17.2 µM (top of the series)) -9.25% | activity change, negative = inhibition ([2]; at 38 µM (top of the series)) 21.3% | outcome [3] | Potency [4] > 46 µM and > 20.6 µM | outcome [5]

COc1ccc2c(c1)c(CC(=O)O)c(C)n2C(=O)c1ccc(Cl)cc1
inactive: outcome [1] | Potency [6] > 92 µM | Potency [7] > 92 µM | Potency [8] > 92 µM | Potency [9] > 92 µM | Potency [10] > 92 µM | Potency [11] > 92 µM | activity change, negative = inhibition ([2]; at 17.2 µM (top of the series)) -5.62% and 13.9% | activity change, negative = inhibition ([2]; at 38 µM (top of the series)) 8.92% | outcome [3] | Potency [4] > 46 µM and > 20.6 µM | outcome [5] | activity change, negative = cytotoxicity [12] 0.758% | Potency [13] | outcome [14] | Potency [15] | Potency [16] | Potency [17] | outcome [18]

Cn1c(=O)c2[nH]cnc2n(C)c1=O
inactive: outcome [1] | Potency [6] > 92 µM | Potency [7] > 92 µM | Potency [8] > 92 µM | Potency [9] > 92 µM | Potency [10] > 92 µM | Potency [11] > 92 µM | activity change, negative = inhibition ([2]; at 17.2 µM (top of the series)) -8.18% and -8.96% and 7.57% | activity change, negative = inhibition ([2]; at 38 µM (top of the series)) 8.38% | outcome [3] | outcome [5] | activity change, negative = cytotoxicity [12] 8.85% | Potency [13] | outcome [14] | Potency [15] | Potency [16] | Potency [17] | outcome [18]

CN(C)c1nc(N(C)C)nc(N(C)C)n1
inactive: outcome [1] | activity change, negative = inhibition ([2]; at 17.2 µM (top of the series)) 2.19% and 4.9% | activity change, negative = inhibition ([2]; at 38 µM (top of the series)) 6.06% | outcome [3] | Potency [4] > 46 µM and > 20.6 µM | outcome [5]

CCC1(c2ccccc2)C(=O)NCNC1=O
inactive: outcome [1] | Potency [6] > 92 µM | Potency [7] > 92 µM | Potency [8] > 92 µM | Potency [9] > 92 µM | Potency [10] > 92 µM | Potency [11] > 92 µM | activity change, negative = inhibition ([2]; at 17.2 µM (top of the series)) -2.38% and -28.2% | activity change, negative = inhibition ([2]; at 38 µM (top of the series)) 0.117% | outcome [3] | Potency [4] > 46 µM and > 20.6 µM | outcome [5] | activity change, negative = cytotoxicity [12] -14.7% | Potency [13] | outcome [14] | Potency [15] | Potency [16] | Potency [17] | outcome [18]
